Mito fusion act – mitochondrial division inhibition or fusion activation; S. cerevisiae fusion-defective mutant growth rescue, CellTiterGlo 48 h; Potency, µM (doses to about 46.1 µM), actives largely listed as activators; 320,000 compounds, 0.23% hits; AID 485298; also: nearly all actives have a fitted effect of over 45% in size
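Luminescent cell viability in 1536-well qHTS format served as the measure of rescued growth in ts fusion-mutant S. cerevisiae cultured on non-fermentable YPEG for 48 hours at 37C.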
TDP-43 yeast inh – TDP-43 toxicity inhibition in yeast; TDP-43 expressing yeast growth rescue, BacTiter-Glo, 24 h; Potency, µM (titrated, usually from 46.1 µM), most hits filed as activators; 410,000 compounds, 1.8% hits; AID 652104; also: nearly all actives have a fitted effect of over 50% in size
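Galactose-induced TDP-43 yeast, OD600=0.02, compound pinned; 24 hr, 30 deg C; BacTiter-Glo luminescence for growth. Inhibitors of TDP-43 toxicity read as activators.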
Abeta yeast res – compounds reversing amyloid beta toxicity in yeast. yeast expressing A-beta42, growth rescue, OD600, 48 h; response scale: 0% DMSO, 100% iron-clioquinol control. Potency, µM (top dose mostly 46.1 µM), usual class: activators. 410,000 compounds, 0.063% hits; also: nearly all actives have a fitted effect of over 55% in size
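Growth rescue measured by 600 nm absorbance after 48 h yeast culture at 30 C with compound. Values normalized between DMSO and an equimolar ferric chloride plus clioquinol control.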
FUS yeast rescue – rescues growth of FUS-expressing yeast; S. cerevisiae FUS-expressing, growth rescue, OD600, 24 h; Potency, µM (series often up to 76.6 µM), hits mostly activators; 390,000 compounds, 0.24% hits; AID 1347120; also: nearly all actives have a fitted effect of over 55% in size
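Quantitative HTS measuring growth restoration of FUS-toxic yeast. Galactose-induced cells (OD 0.005) were exposed 24hr at 30C to compounds at several concentrations, then absorbance at 600 nm was recorded.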
aSyn yeast inh – inhibitors of alpha-synuclein toxicity in yeast. 370,000 compounds, 0.14% hits. Yeast expressing alpha-synuclein, growth rescue, BacTiter-Glo, 24 h. Potency, µM (doses to about 46.1 µM), hits mostly activators; also: nearly all actives have a fitted effect of over 65% in size
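Galactose-induced alpha-syn yeast (OD600=0.02, raffinose-pregrown) + pinned cpd, 24 hr, 30 deg C; growth by BacTiter-Glo luminescence. Growth restoration scores as activation.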
Numbers stand for hits; – = inactive; ? = inconclusive; · = no result given; [ ] = another dose, or the depositor's remark. An excerpt weighted towards active compounds, which were near 2.2% of everything screened. Calls follow the shape of the dose curve; as a rule, active = well fitted curve in the direction sought with a large enough effect; inconclusive = small, poorly fitted or top-dose-only effect, or another doubt; inactive = no such curve, though single readings can be large; an effect the other way counts as inactive or inconclusive.

SMILES | Mito fusion act | TDP-43 yeast inh | Abeta yeast res | FUS yeast rescue | aSyn yeast inh
Cc1c(C(=O)NCc2ccccc2Cl)sc2nc3n(c(=O)c12)CCC3 | · | 17.8µM | – | – | ·
O=C(Nc1cccn(Cc2c(Cl)cccc2Cl)c1=O)c1c(Cl)cccc1Cl | – | 10µM | – | – | –
COC(=O)[C@]12C[C@H](CC(=O)NCc3ccc(OC)c(OC)c3)C(=O)N(Cc3cccc4ccccc34)C1=C[C@H](C1CCCC1)O[C@@H]2C | · | · | · | 12.6µM | ·
CC(C)(C)c1csc(Sc2ccc([N+](=O)[O-])cn2)n1 | – | 11µM | – | – | –
COc1cccc(CC(=O)Nc2ccc3nc(Nc4cccc(C(F)(F)F)c4)cc(C)c3c2)c1 | · | – | – | – | ·
Cc1cccc(C)c1NC(=O)C(C1CC1)n1c(=O)c(-c2cc3ccccc3[nH]2)nc2ccccc21 (stereo unspecified) | · | ? | – | 5.62µM | ?
CN(CCc1ccccc1)C(=O)c1cc2ccccn2n1 | · | · | · | – | ·
COc1ccc(OCC(=O)N2CCN(c3nnc(-c4ccc(C)cc4)c4ccccc34)CC2)cc1 | – | 22.4µM | – | – | –
Cc1ccc(-n2c(SCC(=O)Nc3ccc(S(=O)(=O)Nc4cc(C)nc(C)n4)cc3)nnc2-c2ccncc2)cc1 | · | · | · | – | ·
COc1ccc(NC(=O)CCCN2C(=O)CCn3nc(-c4cn(C)c5ccccc45)cc32)cc1 | · | – | – | ? | ·
CC1(C)CC2(CCO1)N1CC3(C)CN2CC(C)(C1)C3=O (stereo unspecified) | · | 3.16µM | – | · | –
OC[C@@H]1[C@@H](c2ccc(F)cc2)C(c2ccccc2)=NN1c1ccccc1 | · | – | – | – | –
O=C(CC(=O)c1ccccn1)c1ccccc1 | · | ? | ? | · | 13µM
COc1cc(NS(=O)(=O)c2cnc(N)nc2)cc(OC)c1 | · | – | – | – | ·
O=C(Nc1ccc(F)cc1)c1cccnc1NCCc1ccccc1 | 18µM | 13µM | – | – | –
COc1ccc(-c2nc3scc(CCNS(=O)(=O)c4ccccc4F)n3n2)cc1 | · | 22.4µM | – | – | ·
COc1ccc(N2CCN(C(=O)c3cc4c(=O)n(Cc5cccs5)ccc4nc3C)CC2)cc1 | · | – | – | – | ·
CC(=O)CSc1nnc2c3ccccc3nc(C(C)(C)C)n12 | – | 14µM | – | – | –
CCN1CCN(CCNC(=O)c2ccc3c(c2)N(Cc2cccc(Cl)c2)C(=O)c2ccccc2S3=O)CC1 (stereo unspecified) | – | – | – | – | –
O=C(Nc1ccccc1N1CCCC1)c1ccc2c(c1)OCO2 | – | ? | – | – | –
CC(CNC(=O)c1cc(-c2ccccc2)n[nH]1)c1ccccc1 (stereo unspecified) | · | 35.5µM | – | – | ·
O=C(CSc1c(Cl)cccc1Cl)N1CCC(c2nc3ccccc3s2)CC1 | – | – | – | – | ?
Cc1cccc(CNC(=O)C2CCN(c3nn4cc(-c5ccc(F)cc5)nc4s3)CC2)c1 | · | – | – | – | ·
C=C(Cl)COc1ccc2c(C)cc(=O)oc2c1 | – | – | – | – | –
CC(C)Sc1cc(N2CCCC2)nc(-c2ccccc2Cl)n1 | – | 14.1µM | – | – | –
SMILES | Mito fusion act | TDP-43 yeast inh | Abeta yeast res | FUS yeast rescue | aSyn yeast inh
O=C(NNC(=S)Nc1cccc(C(F)(F)F)c1)c1cccc(Cl)c1 | – | 8.9µM | – | – | –
COc1ccc(C(C)(NC(C)=O)c2nc(-c3cccnc3)cs2)cc1 (stereo unspecified) | · | ? | – | – | –
Clc1ccccc1-c1cnc2sc(NCc3ccc4c(c3)OCO4)nn12 | · | 4µM | – | – | –
C=CC(C)=C[C@@]1(C)SC(=O)C(C)=C1O | – | · | · | · | –
Cc1c(C(=O)OCC(=O)Nc2ccc(N3CCOCC3)cc2)oc2ccccc12 | – | – | – | – | –
CCSc1ncc(Cl)c(C(=O)N(Cc2ccccc2)Cc2ccco2)n1 | · | – | – | – | ·
CCCCc1cc(=O)oc2cc(OS(C)(=O)=O)ccc12 | 16µM | ? | – | – | –
CCN1C(=O)[C@H]2[C@@H](c3ccc(-c4cccc(Cl)c4)cc3)N[C@@](Cc3ccccc3)(C(=O)OC)[C@H]2C1=O | – | – | – | 14.1µM | –
CC(=O)NC(=S)Nc1cccc([N+](=O)[O-])c1 | – | ? | – | – | –
COc1ccccc1CN1CC(C(=O)NCCCc2ccc(F)cc2)CCC1=O (stereo unspecified) | – | – | – | 15.8µM | –
COc1cc(S(=O)(=O)NCc2ccc3c(c2)OCO3)ccc1Cl | – | 13µM | – | – | –
O=C(CSc1ccc2nnc(-c3cccnc3)n2n1)Nc1ccc(F)cc1 | – | – | – | – | –
COc1ccccc1NC(C)C(=O)c1c[nH]c2ccccc12 (stereo unspecified) | · | · | · | · | –
C=CCNc1nc(Nc2ccc(OC)cc2)nc(OC)n1 | – | 20µM | – | – | –
O=C(CSc1ccc2c(c1)OCCO2)Nc1ccc(Br)cn1 | – | 13µM | – | – | –
CCOC(=O)c1c(N)sc2c1CCN(Cc1ccccc1)C2 | · | · | · | · | –
O=[N+]([O-])c1ccc(OCc2cnc(Cl)s2)c([N+](=O)[O-])c1 | – | 11µM | – | – | –
O=[N+]([O-])c1cc(C(F)(F)F)ccc1Oc1cccnc1[N+](=O)[O-] | – | –[0.397 µM] | – | – | –
O=C(Nc1ccc(Cl)c(Cl)c1)N1N=CCC1c1ccccc1 (stereo unspecified) | – | 22µM | – | ? | –
CN(Cc1cc(=O)n2ccsc2n1)c1ccccc1 | – | ? | – | – | –
Cc1ccc(F)cc1-c1nc(NCC2CC2)nc2ccsc12 | · | 20µM | – | – | –
CCOC(=O)c1cccc(NS(=O)(=O)c2ccc(-c3coc(C)n3)cc2)c1 | · | 35µM | – | – | –
CC(=O)c1sc(N/N=C\c2cccc(Br)c2)nc1C | ? | 18µM | – | ? | –
Cc1cc(C(=O)C(=O)O)c(C)n1-c1ccc(Cl)cc1 | – | – | – | – | –
CCOC(=O)[C@]12CCCC3=C1N(CCC3)C(=O)[C@@H](CC(=O)NCc1cccc(C(F)(F)F)c1)C2 | · | · | · | – | ·
SMILES | Mito fusion act | TDP-43 yeast inh | Abeta yeast res | FUS yeast rescue | aSyn yeast inh
COc1ccccc1CN(C)CC(=O)c1c(C)[nH]c2ccccc12 | · | · | · | · | –
COc1ccc(/C=C(\NC(=O)c2ccccc2)C(=O)NC2CCCCC2)cc1 | · | – | – | – | ·
C=C(C)Cn1c(SCC(=O)N/N=C(\C)c2ccc(Br)cc2)nnc1-c1ccc(Br)cc1 | · | · | · | – | ·
CN(C)c1nc(Nc2ccc(Cl)cc2)nc(OCC#N)n1 | – | 11µM | – | – | –
Cc1cc(C)nc(Nc2ccc(F)cc2)n1 | – | 25.1µM | – | – | –
O=C1C=C(c2ccccc2)OC2(CCCC2)O1 | – | ? | – | – | ·
CN=c1scc(C)n1/N=C/c1cc(Br)c(O)c(OC)c1 | – | 11µM | – | – | –
COc1ccc(S[C@]2(C(=O)N(C)C)CC(=O)N(C(=O)Nc3ccc(C)c(Cl)c3)[C@@H]2c2ccc(OC)cc2)cc1 | · | · | · | – | ·

Compound activity: PubChem BioAssay, National Center for Advancing Translational Sciences (NCATS)
